Values without a mark were called inactive. Inconclusive results are not listed. A call without a number means that no potency is given here. The source made the active and inactive calls. Unless noted, calls come from the whole dose curve; as a rule, active = well fitted curve in the direction sought with a large enough effect; inconclusive = small, poorly fitted or top-dose-only effect, or another doubt; inactive = no such curve, though single readings can be large; an effect the other way counts as inactive or inconclusive.
Tests used:
[1] = tested on: Hek293T; assay: Primary qHTS to identify gynecologic anti-cancer compounds using libraries of approved drugs and bioactive compounds (AID 1345084); conditions: Gynecologic cancer cell panel viability, ATPlite luminescence, 48 h, control line for the selectivity index; series mostly up to 57.5 µM; note: nearly all actives have a fitted effect of over 55% in size
Method in brief: (§1)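 Measured: luminescence after ATPlite addition (15 min, RT). Exposure: 48 h, 37 C, 5% CO2.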

[2] = tested on: JEG-3; assay: as above; conditions: Gynecologic cancer cell panel viability, ATPlite luminescence, 48 h; series mostly up to 57.5 µM
Method in brief: as §1

[3] = tested on: OV90; assay: as above; conditions: Gynecologic cancer cell panel viability, ATPlite luminescence, 48 h; series mostly up to 57.5 µM
Method in brief: as §1

[4] = tested on: PA-1; assay: as above; conditions: Gynecologic cancer cell panel viability, ATPlite luminescence, 48 h; series mostly up to 57.5 µM
Method in brief: as §1

[5] = tested on: SKOV3; assay: as above; conditions: Gynecologic cancer cell panel viability, ATPlite luminescence, 48 h; series mostly up to 57.5 µM
Method in brief: as §1

[6] = tested on: Tov-21-G; assay: as above; conditions: Gynecologic cancer cell panel viability, ATPlite luminescence, 48 h; series mostly up to 57.5 µM
Method in brief: as §1

[7] = tested on: Tov112D; assay: as above; conditions: Gynecologic cancer cell panel viability, ATPlite luminescence, 48 h; series mostly up to 57.5 µM
Method in brief: as §1

[8] = Drug repurposing screens with cells derived from glioblastoma tumor samples (AID 1345199); conditions: GBM patient neurospheres viability, ATP luminescence, 48 h; note: nearly all actives have a fitted effect of over 40% in size; note: potency is the fitted concentration of half-maximal effect
Method in brief: (§2)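 Primary testing used CD133+ neurospheres from four GBM patients, seven concentrations, 48 h exposure and ATP-based viability; confirmation added three slower-growing patient lines.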

[9] = tested on: astro; assay: as above; conditions: viability, ATP luminescence, 48 h; series mostly up to 45.9 µM
Method in brief: as §2

[10] = target: Nuclear receptor subfamily 1 group I member 2 (Rattus norvegicus) (UniProt Q9R1A7); assay: qHTS assay for small molecule activators of the rat pregnane X receptor (rPXR) signaling pathway (AID 651751; call rule not given here); conditions: rPXR reporter cells, luciferase (One-Glo), 24 h
Sequence of Nuclear receptor subfamily 1 group I member 2 (Rattus norvegicus) (Q9R1A7 whole entry, looked up): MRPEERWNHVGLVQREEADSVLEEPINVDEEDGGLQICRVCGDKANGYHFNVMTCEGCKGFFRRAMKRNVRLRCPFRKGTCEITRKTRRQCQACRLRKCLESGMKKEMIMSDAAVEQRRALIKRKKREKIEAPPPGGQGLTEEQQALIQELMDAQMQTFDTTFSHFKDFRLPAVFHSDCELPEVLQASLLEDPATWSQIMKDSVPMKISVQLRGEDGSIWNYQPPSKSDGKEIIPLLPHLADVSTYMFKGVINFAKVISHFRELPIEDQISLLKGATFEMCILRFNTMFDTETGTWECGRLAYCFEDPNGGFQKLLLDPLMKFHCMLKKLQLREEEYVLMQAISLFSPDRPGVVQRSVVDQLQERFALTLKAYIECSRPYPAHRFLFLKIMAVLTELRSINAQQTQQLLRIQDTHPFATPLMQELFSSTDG

[11] = qHTS assay for small molecule activators of the human pregnane X receptor (PXR) signaling pathway (AID 720659; call rule not given here)
[12] = at 45.9 µM (top of the series), tumour line B
[13] = at 45.9 µM (top of the series), tumour line D
[14] = at 46.1 µM (top of the series), tumour line C
[15] = at 46 µM (top of the series), tumour line A
[16] = at 20 µM (top of the series), tumour line C
[17] = at 21.2 µM (top of the series), tumour line B
[18] = at 21.2 µM (top of the series), tumour line D

Row | Compound | Potency [1] | Potency [2] | Potency [3] | Potency [4] | Potency [5] | Potency [6] | Potency [7] | activity, negative = cell killing [8, 12] | activity, negative = cell killing [8, 13] | activity, negative = cell killing [8, 14] | Potency ([8]; tumour line A) | Potency [9] | activity, negative = cell killing [8, 15] | activity, negative = cell killing [8, 16] | activity, negative = cell killing [8, 17] | activity, negative = cell killing [8, 18] | activity, negative = cell killing ([8]; at 21.3 µM (top of the series), tumour line A) | max response [10] | outcome [11]
1 | NCc1ccccc1Sc1ccccc1CO | inactive | inactive | inactive | inactive | inactive | inactive | inactive | -12.4% | -24% | -18% | 35.5 µM (active) | inactive |  |  |  |  |  |  | 
2 | CC1CCc2c(N3CCC(O)CC3)c(F)cc3c(=O)c(C(=O)O)cn1c23 (stereo not drawn) | inactive | inactive | inactive | inactive | inactive | inactive | inactive | 9.87% | -25.4% | -16% |  | inactive | -14.1% |  |  |  |  |  | 
3 | CC(=O)OCC1=C(C(=O)O)N2C(=O)[C@@H](NC(=O)CSc3ccncc3)[C@H]2SC1 | inactive | inactive | inactive | inactive | inactive | inactive | inactive | -6.44% | -23.6% | -18.9% |  | inactive | -34.9% |  |  |  |  |  | 
4 | CCCc1ncc(C[n+]2ccccc2C)c(N)n1 | inactive | inactive | inactive | inactive | inactive | inactive | inactive |  |  |  |  | inactive |  | 11.7% | -1.46% | -1.64% | -22.4% |  | 
5 | COP(=O)(OC)OC(c1ccc(Cl)cc1)P(=O)(OC)OC (stereo not drawn) | inactive | inactive | inactive | inactive | inactive | inactive | inactive | -15.7% | -14.1% | -24.8% |  | inactive |  |  |  |  |  |  | 
6 | C[N+]12CCC(CC1)C(OC(=O)C(O)(c1ccccc1)c1ccccc1)C2 (stereo not drawn) | inactive | inactive | inactive | inactive | inactive | inactive | inactive |  |  |  |  | inactive |  | -3.46% | -10.6% | -5.49% |  |  | 
7 | Cl/C(=C\n1cncn1)c1ccc(Cl)cc1Cl | inactive | inactive | inactive | inactive | inactive | inactive | inactive | -7.02% | -2.18% | -23.5% |  | inactive |  |  |  |  |  |  | 
8 | OC[C@H]1O[C@@H]2O[C@H]3[C@H](O)[C@@H](O)[C@@H](O[C@H]4[C@H](O)[C@@H](O)[C@@H](O[C@H]5[C@H](O)[C@@H](O)[C@@H](O[C@H]6[C@H](O)[C@@H](O)[C@@H](O[C@H]7[C@H](O)[C@@H](O)[C@@H](O[C@H]8[C@H](O)[C@@H](O)[C@@H](O[C@H]1[C@H](O)[C@H]2O)O[C@@H]8CO)O[C@@H]7CO)O[C@@H]6CO)O[C@@H]5CO)O[C@@H]4CO)O[C@@H]3CO | inactive | inactive | inactive | inactive | inactive | inactive | inactive | -11.6% | 5.3% | -14.8% |  | inactive | -16.2% |  |  |  |  | -1.43% | inactive
9 | CN(C)CCOC(=O)C(c1ccccc1)C1(O)CCCC1 (stereo not drawn) | inactive | inactive | inactive | inactive | inactive | inactive | inactive | -2.94% | -18.8% | -22.9% |  | inactive |  |  |  |  |  |  | 
10 | O=C1[C@H](CC[C@H](O)c2ccc(F)cc2)[C@@H](c2ccc(O)cc2)N1c1ccc(F)cc1 | inactive | inactive | inactive | inactive | inactive | inactive | inactive | -11.2% | -13.5% | 1.66% |  | inactive |  |  |  |  |  |  | 
11 | Cc1ccccc1OCC(O)CO (stereo not drawn) | inactive | inactive | inactive | inactive | inactive | inactive | inactive | -8.02% | -9.22% | -19.6% |  | inactive |  |  |  |  |  |  | 
12 | CCN(CC)CCNC(=O)COc1ccc(OC)cc1 | inactive | inactive | inactive | inactive | inactive | inactive | inactive | -17.2% | -10.2% | -17.2% |  | inactive | -59% |  |  |  |  |  | 
13 | C/C=C/C=N/NC(=O)c1ccncc1 | inactive | inactive | inactive | inactive | inactive | inactive | inactive | -13.6% | -18.3% | -22.3% |  | inactive |  |  |  |  |  |  | 
14 | CC(C)[N+](C)(C)CC(O)COc1cccc2ccccc12 (stereo not drawn) | inactive | inactive | inactive | inactive | inactive | inactive | inactive | -19.8% | -17.5% | -27.6% |  | inactive |  |  |  |  |  |  | 
15 | CC(C)Cn1cnc2c1c(=O)n(C)c(=O)n2C | inactive | inactive | inactive | inactive | inactive | inactive | inactive | -4.91% | -3.1% | -1.11% |  | inactive |  |  |  |  |  |  | 
